Article PMC7862700, “An all-to-all approach to the identification of sequence-specific readers for epigenetic DNA modifications on cytosine”

Experiments:
Test in all cases: DAPPL (digital affinity profiling via proximity ligation, sequencing); 10 mM Tris-HCl pH 7.5, 50 mM NaCl, 1 mM DTT, 4% glycerol, room temperature, 30 min; GST-TFs on glutathione beads, 16-mer random dsDNA library, 0.1% formaldehyde crosslink after washing; high values mean tight binding
FEV = target: T1, FEV (Homo sapiens, UniProt Q99581 1-238); details: protein: recombinant; tags: N-terminal GST; dsDNA, one strand shown
T1 sequence: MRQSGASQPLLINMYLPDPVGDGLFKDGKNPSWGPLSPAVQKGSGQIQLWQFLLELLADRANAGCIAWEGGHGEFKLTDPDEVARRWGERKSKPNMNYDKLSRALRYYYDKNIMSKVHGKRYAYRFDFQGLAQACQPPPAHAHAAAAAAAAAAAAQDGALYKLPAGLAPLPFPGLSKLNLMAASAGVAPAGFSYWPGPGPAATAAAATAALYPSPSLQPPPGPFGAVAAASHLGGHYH
Procedure, shortened: (§1)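 Each value of binding signal is a hexamer's read frequency for a factor divided by the same hexamer's frequency in the tag-only sample. Barcoded, bead-captured GST fusions of human transcription factors made in yeast were pooled with that sample and incubated with 200 nmole of a random double-stranded 16-mer DNA library in Tris/NaCl/DTT/glycerol buffer at room temperature for 30 min. Washing, 0.1% formaldehyde crosslinking, proximity ligation, PCR and Illumina NextSeq500 sequencing followed.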

ETV5 = ETV5 (Homo sapiens, UniProt P41161 1-510); details: protein: recombinant; tags: N-terminal GST; dsDNA, one strand shown
Procedure, shortened: as §1

HSF1 = HSF1 (Homo sapiens, UniProt Q00613 1-529); details: protein: recombinant; tags: N-terminal GST; chain copies: 3; dsDNA, one strand shown
Procedure, shortened: as §1

SPIC = target: T2, SPIC (Homo sapiens, UniProt Q8N5J4 1-248); details: protein: recombinant; tags: N-terminal GST; dsDNA, one strand shown
T2 sequence: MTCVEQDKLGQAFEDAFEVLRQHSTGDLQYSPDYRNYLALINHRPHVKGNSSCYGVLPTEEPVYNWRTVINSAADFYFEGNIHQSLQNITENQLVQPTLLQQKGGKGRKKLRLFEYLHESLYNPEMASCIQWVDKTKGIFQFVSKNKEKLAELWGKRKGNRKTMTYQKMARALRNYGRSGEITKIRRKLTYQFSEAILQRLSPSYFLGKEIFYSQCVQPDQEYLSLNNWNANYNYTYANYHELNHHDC
Procedure, shortened: as §1

ELF4 = ELF4 (Homo sapiens, UniProt Q99607 1-663); details: protein: recombinant; tags: N-terminal GST; dsDNA, one strand shown
Procedure, shortened: as §1

ELK4 = target: T3, ELK4 (Homo sapiens, UniProt P28324-2 1-405); details: protein: recombinant; tags: N-terminal GST; dsDNA, one strand shown
T3 sequence: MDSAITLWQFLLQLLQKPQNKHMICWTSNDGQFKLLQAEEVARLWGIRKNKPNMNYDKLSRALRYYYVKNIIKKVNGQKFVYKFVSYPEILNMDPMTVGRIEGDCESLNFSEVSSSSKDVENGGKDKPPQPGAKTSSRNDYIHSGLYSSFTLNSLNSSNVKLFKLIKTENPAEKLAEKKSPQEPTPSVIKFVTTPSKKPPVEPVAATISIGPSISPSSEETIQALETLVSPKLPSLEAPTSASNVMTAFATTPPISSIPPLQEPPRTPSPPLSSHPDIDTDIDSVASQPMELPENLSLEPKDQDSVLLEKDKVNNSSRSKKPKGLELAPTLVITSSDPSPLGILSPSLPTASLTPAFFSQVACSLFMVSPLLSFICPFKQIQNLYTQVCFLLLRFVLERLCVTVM
Procedure, shortened: as §1

ETV2 = target: T4, ETV2 (Homo sapiens, UniProt O00321 1-342); details: protein: recombinant; tags: N-terminal GST; dsDNA, one strand shown
T4 sequence: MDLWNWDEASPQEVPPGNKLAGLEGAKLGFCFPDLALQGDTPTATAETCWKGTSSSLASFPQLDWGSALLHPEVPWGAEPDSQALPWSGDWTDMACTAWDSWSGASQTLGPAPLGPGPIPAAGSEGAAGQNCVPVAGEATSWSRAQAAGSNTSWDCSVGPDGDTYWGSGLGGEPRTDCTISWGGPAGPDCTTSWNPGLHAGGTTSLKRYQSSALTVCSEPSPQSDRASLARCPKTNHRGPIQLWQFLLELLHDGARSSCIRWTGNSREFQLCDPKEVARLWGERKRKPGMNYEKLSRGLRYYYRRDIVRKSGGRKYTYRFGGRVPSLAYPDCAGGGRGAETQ
Procedure, shortened: as §1

ELF3 = target: T5, ELF3 (Homo sapiens, UniProt P78545 1-371); details: protein: recombinant; tags: N-terminal GST; dsDNA, one strand shown
T5 sequence: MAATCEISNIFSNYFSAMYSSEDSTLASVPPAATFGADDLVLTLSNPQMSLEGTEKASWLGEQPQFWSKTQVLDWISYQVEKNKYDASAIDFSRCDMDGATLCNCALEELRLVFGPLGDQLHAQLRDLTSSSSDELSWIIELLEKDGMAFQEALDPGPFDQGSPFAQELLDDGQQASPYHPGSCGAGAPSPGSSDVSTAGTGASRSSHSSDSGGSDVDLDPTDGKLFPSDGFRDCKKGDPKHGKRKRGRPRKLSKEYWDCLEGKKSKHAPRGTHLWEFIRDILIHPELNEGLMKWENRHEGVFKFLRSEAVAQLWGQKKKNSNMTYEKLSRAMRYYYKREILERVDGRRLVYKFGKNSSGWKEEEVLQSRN
Procedure, shortened: as §1

CRX = CRX (Homo sapiens, UniProt O43186 1-299); details: protein: recombinant; tags: N-terminal GST; dsDNA, one strand shown
Procedure, shortened: as §1

ETV1 = ETV1 (Homo sapiens, UniProt P50549 1-477); details: protein: recombinant; tags: N-terminal GST; dsDNA, one strand shown
Procedure, shortened: as §1

ERF = target: T6, ERF (Homo sapiens, UniProt P50548 1-548); details: protein: recombinant; tags: N-terminal GST; dsDNA, one strand shown
T6 sequence: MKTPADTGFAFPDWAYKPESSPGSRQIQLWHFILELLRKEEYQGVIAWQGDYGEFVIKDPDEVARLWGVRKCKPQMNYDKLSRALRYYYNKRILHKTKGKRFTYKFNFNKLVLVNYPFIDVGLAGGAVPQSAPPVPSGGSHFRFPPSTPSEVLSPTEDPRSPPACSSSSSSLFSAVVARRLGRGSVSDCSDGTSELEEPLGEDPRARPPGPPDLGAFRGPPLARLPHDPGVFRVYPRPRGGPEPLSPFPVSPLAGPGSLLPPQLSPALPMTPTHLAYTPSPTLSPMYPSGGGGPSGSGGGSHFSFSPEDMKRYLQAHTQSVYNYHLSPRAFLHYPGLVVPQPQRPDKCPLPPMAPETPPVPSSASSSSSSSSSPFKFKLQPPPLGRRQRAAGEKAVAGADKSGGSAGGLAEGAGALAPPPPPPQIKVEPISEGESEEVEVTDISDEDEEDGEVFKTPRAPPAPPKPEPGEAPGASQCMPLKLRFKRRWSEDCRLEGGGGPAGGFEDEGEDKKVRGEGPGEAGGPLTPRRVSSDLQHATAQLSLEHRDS
Procedure, shortened: as §1

ETV3L = target: T7, ETV3L (Homo sapiens, UniProt Q6ZN32 1-361); details: protein: recombinant; tags: N-terminal GST; dsDNA, one strand shown
T7 sequence: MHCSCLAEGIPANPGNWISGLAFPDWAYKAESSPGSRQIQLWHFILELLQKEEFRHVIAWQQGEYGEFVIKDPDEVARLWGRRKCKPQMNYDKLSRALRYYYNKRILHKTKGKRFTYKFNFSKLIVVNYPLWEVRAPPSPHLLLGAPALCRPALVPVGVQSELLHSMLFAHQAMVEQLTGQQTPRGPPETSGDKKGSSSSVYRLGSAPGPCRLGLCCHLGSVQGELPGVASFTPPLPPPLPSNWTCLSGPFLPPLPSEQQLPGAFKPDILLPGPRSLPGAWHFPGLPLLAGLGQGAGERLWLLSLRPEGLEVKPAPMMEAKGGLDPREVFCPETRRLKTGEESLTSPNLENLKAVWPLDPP
Procedure, shortened: as §1

ETS2 = target: T8, ETS2 (Homo sapiens, UniProt P15036 1-469); details: protein: recombinant; tags: N-terminal GST; dsDNA, one strand shown
T8 sequence: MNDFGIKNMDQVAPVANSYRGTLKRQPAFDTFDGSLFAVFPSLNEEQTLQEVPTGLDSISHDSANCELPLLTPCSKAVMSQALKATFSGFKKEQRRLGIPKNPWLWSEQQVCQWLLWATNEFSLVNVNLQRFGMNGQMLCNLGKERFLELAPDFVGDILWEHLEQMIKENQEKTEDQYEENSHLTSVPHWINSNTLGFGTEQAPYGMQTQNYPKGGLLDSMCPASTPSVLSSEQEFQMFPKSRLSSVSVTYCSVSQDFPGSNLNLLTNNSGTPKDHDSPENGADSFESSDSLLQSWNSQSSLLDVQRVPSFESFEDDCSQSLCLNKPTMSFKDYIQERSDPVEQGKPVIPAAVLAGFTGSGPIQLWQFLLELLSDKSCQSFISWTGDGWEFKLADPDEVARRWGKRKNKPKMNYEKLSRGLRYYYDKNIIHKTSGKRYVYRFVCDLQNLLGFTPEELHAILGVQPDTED
Procedure, shortened: as §1

SPDEF = target: T9, SPDEF (Homo sapiens, UniProt O95238 1-335); details: protein: recombinant; tags: N-terminal GST; dsDNA, one strand shown
T9 sequence: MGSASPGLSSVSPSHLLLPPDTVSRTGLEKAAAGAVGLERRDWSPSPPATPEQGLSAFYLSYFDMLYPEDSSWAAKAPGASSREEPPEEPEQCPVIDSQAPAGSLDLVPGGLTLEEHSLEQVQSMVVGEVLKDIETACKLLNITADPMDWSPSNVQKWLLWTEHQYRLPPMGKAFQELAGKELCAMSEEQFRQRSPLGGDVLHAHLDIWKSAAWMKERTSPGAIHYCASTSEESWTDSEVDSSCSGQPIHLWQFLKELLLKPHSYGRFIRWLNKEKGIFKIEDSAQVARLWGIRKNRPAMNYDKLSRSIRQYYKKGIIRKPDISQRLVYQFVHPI
Procedure, shortened: as §1

ETV7 = target: T10, ETV7 (Homo sapiens, UniProt Q9Y603 1-341); details: protein: recombinant; tags: N-terminal GST; dsDNA, one strand shown
T10 sequence: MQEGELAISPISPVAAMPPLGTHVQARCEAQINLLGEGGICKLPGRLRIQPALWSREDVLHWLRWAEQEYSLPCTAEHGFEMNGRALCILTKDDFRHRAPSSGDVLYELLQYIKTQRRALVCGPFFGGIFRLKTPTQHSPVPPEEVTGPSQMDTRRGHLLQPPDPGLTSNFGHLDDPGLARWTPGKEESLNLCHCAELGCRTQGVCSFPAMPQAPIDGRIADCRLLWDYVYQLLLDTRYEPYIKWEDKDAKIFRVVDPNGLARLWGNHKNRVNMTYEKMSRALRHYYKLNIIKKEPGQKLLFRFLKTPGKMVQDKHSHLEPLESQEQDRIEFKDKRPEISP
Procedure, shortened: as §1

ELF5 = target: T11, ELF5 (Homo sapiens, UniProt Q9UKW6-2 1-255); details: protein: recombinant; tags: N-terminal GST; dsDNA, one strand shown
T11 sequence: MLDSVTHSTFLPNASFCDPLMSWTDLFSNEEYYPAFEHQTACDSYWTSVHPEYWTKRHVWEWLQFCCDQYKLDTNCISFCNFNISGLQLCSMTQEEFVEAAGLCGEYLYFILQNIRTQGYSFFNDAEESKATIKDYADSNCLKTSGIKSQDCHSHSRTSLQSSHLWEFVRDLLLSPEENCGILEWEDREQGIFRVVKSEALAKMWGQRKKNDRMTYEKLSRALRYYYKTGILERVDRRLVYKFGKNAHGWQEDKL
Procedure, shortened: as §1

ETV3 = target: T12, ETV3 (Homo sapiens, UniProt P41162-2 1-143); details: protein: recombinant; tags: N-terminal GST; dsDNA, one strand shown
T12 sequence: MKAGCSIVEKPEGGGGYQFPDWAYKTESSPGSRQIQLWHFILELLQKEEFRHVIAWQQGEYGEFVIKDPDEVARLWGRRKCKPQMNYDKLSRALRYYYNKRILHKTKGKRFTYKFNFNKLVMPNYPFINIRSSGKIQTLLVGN
Procedure, shortened: as §1

ETV6 = ETV6 (Homo sapiens, UniProt P41212 1-452); details: protein: recombinant; tags: N-terminal GST; dsDNA, one strand shown
Procedure, shortened: as §1

HSF1, sequence (Q00613 whole entry): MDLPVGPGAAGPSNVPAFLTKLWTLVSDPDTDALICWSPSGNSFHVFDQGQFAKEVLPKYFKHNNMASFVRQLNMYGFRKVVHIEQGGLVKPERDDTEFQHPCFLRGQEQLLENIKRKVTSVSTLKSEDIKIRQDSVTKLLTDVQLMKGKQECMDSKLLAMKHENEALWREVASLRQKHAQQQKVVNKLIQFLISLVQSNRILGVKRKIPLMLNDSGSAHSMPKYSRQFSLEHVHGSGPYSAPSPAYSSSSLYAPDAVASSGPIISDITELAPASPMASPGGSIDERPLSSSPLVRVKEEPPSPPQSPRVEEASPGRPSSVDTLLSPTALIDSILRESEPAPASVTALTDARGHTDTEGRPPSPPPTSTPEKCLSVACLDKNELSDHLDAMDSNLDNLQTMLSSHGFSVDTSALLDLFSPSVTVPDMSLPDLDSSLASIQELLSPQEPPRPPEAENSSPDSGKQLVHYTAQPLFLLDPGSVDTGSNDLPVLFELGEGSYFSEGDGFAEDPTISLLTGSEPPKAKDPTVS
ETV6, sequence (P41212 whole entry): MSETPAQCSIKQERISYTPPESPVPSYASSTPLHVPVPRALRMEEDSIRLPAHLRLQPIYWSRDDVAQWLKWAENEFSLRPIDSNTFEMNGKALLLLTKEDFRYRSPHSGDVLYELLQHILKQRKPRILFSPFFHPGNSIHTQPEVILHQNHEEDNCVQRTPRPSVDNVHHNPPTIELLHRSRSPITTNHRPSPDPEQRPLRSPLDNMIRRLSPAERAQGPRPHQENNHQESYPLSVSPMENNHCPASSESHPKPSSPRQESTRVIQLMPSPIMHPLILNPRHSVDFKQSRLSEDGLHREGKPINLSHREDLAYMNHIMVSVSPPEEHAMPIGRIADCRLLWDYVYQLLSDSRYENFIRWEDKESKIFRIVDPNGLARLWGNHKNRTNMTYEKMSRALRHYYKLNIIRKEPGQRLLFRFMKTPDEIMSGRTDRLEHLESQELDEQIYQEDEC
ETV5, sequence (P41161 whole entry): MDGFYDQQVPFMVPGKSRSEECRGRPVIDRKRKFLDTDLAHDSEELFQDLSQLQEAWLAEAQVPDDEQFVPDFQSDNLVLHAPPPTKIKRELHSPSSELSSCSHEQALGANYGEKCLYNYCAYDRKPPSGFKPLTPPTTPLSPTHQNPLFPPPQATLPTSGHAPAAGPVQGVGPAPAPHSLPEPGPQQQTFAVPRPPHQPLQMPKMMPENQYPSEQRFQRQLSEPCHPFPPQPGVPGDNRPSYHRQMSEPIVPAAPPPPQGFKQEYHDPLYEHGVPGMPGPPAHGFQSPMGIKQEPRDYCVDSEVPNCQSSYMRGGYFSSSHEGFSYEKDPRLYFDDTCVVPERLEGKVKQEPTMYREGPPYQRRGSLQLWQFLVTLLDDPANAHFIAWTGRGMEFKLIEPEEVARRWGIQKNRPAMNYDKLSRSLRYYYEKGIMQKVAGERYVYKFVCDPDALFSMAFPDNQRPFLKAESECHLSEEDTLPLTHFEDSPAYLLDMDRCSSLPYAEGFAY
ETV1, sequence (P50549 whole entry): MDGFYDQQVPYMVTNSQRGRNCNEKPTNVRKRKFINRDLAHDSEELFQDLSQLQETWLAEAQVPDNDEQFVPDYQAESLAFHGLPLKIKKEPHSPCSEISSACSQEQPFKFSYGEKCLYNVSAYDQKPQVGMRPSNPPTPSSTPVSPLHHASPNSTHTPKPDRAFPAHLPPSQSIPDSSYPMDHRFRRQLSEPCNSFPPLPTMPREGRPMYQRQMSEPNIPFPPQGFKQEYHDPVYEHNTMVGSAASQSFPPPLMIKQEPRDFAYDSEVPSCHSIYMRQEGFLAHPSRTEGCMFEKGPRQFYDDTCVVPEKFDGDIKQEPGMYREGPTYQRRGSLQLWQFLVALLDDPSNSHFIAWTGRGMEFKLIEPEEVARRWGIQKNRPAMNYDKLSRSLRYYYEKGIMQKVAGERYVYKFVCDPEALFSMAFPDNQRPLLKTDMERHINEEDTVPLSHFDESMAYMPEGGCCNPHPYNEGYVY
ELF4, sequence (Q99607 whole entry): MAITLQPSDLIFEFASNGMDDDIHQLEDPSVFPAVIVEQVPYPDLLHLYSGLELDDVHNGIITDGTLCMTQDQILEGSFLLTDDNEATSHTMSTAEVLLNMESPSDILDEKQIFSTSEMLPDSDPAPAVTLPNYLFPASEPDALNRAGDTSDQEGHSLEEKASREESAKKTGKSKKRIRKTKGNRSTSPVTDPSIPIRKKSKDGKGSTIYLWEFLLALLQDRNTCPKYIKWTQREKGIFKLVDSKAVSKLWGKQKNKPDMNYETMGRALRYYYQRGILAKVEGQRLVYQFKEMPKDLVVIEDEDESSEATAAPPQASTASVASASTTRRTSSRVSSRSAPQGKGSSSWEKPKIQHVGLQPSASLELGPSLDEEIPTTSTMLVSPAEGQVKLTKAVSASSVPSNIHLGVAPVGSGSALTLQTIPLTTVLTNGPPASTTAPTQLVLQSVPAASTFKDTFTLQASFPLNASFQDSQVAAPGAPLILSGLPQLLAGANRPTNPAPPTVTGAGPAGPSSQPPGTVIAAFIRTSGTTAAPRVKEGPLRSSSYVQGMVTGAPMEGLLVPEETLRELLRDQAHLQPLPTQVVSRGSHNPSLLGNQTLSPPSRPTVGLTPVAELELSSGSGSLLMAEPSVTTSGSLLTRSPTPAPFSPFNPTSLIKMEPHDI
CRX, sequence (O43186 whole entry): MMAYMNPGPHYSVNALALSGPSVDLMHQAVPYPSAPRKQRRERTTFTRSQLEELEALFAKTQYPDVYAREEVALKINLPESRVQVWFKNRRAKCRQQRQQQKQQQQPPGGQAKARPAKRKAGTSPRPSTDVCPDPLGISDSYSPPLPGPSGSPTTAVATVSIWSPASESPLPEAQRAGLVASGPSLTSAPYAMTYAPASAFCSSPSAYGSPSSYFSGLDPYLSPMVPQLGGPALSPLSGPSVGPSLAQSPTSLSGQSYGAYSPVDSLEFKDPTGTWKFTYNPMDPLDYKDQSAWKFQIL

Sequence	binding signal (FEV)	binding signal (ETV5)	binding signal (HSF1)	binding signal (SPIC)	binding signal (ELF4)	binding signal (ELK4)	binding signal (ETV2)	binding signal (ELF3)	binding signal (CRX)	binding signal (ETV1)	binding signal (ERF)	binding signal (ETV3L)	binding signal (ETS2)	binding signal (SPDEF)	binding signal (ETV7)	binding signal (ELF5)	binding signal (ETV3)	binding signal (ETV6)
ATTCTG	1.23 fold enrichment (6-mer frequency, TF over GST control)	1.29 fold enrichment (6-mer frequency, TF over GST control)	2.18 fold enrichment (6-mer frequency, TF over GST control)	1.11 fold enrichment (6-mer frequency, TF over GST control)	1.37 fold enrichment (6-mer frequency, TF over GST control)	1.38 fold enrichment (6-mer frequency, TF over GST control)	1.43 fold enrichment (6-mer frequency, TF over GST control)	1.08 fold enrichment (6-mer frequency, TF over GST control)	1.5 fold enrichment (6-mer frequency, TF over GST control)	1.45 fold enrichment (6-mer frequency, TF over GST control)	1.38 fold enrichment (6-mer frequency, TF over GST control)	1.28 fold enrichment (6-mer frequency, TF over GST control)	1.31 fold enrichment (6-mer frequency, TF over GST control)	1.27 fold enrichment (6-mer frequency, TF over GST control)	1.23 fold enrichment (6-mer frequency, TF over GST control)	1.21 fold enrichment (6-mer frequency, TF over GST control)	1.26 fold enrichment (6-mer frequency, TF over GST control)	1.43 fold enrichment (6-mer frequency, TF over GST control)
AGCTTT	1.08 fold enrichment (6-mer frequency, TF over GST control)	1.18 fold enrichment (6-mer frequency, TF over GST control)	1.43 fold enrichment (6-mer frequency, TF over GST control)	1.03 fold enrichment (6-mer frequency, TF over GST control)	1.15 fold enrichment (6-mer frequency, TF over GST control)	1.28 fold enrichment (6-mer frequency, TF over GST control)	1.23 fold enrichment (6-mer frequency, TF over GST control)	1.45 fold enrichment (6-mer frequency, TF over GST control)	1.81 fold enrichment (6-mer frequency, TF over GST control)	1.1 fold enrichment (6-mer frequency, TF over GST control)	1.15 fold enrichment (6-mer frequency, TF over GST control)	1.2 fold enrichment (6-mer frequency, TF over GST control)	1.19 fold enrichment (6-mer frequency, TF over GST control)	1.12 fold enrichment (6-mer frequency, TF over GST control)	1.25 fold enrichment (6-mer frequency, TF over GST control)	1.04 fold enrichment (6-mer frequency, TF over GST control)	1.07 fold enrichment (6-mer frequency, TF over GST control)	1.19 fold enrichment (6-mer frequency, TF over GST control)
